From PubChem BioAssay AID1813 (Broad Institute, 2009)
About 2,500 (0.83%) of roughly 300,000 compounds were called active. Cut-off read from the data, not from the text of the source: active = inhibition above about 60%; inconclusive = no clear call, values can overlap the other calls; inactive = below that. Only a selection was taken, and actives are over-represented in it overall.

Experiment: MLPCN primary screen, SNCA 5' untranslated region (AID 1813);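 note: H4 neuroglioblastoma cells stably carrying SNCA 5'UTR luciferase fusion; 0% = DMSO wells and 100% = positive control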
Conditions: alpha-synuclein 5'UTR reporter, inhibitor activity; active compounds read high; tested at 7.5 µM

SMILES	inhibition
CC1CC(C)CN(C(=O)C2CC(=O)N(c3ccc(F)cc3)C2)C1 (stereo not given)	10.4% (inactive)
CCCC[C@@H]1CN=C(N)N1CCc1cccc(F)c1	-1.65% (inactive)
CCCCCn1c(=O)c(C(=O)OCC)c(Cl)c2ccccc21	92.6% (active)
CN(C)c1ccc(/C=N\S(=O)(=O)c2ccccc2)cc1	-6.91% (inactive)
O=C(CN1CCOCC1)Nc1cccc([N+](=O)[O-])c1	1.99% (inactive)
Cc1noc(C)c1/C=N/Nc1ccc2ccccc2n1	-146% (inactive)
O=S(=O)(c1ccc(Br)cc1)N1CCC(c2nc3ccccc3[nH]2)CC1	78.3% (active)
CC(=O)Nc1ccc(NC(=O)CCCNC(=O)c2ccc(Cl)cc2)cc1	19.3% (inactive)
Fc1ccc(-n2c(Cc3ccccc3)nnc2SCc2nc(-c3ccc(Cl)cc3)no2)cc1	-3.62% (inactive)
CC(C)C(NS(=O)(=O)c1cccs1)C(=O)Nc1nc(C(C)(C)C)cs1 (stereo not given)	24.5% (inactive)
COc1ccc(CCNC(=O)CN(C)S(=O)(=O)c2ccc3nc(C)sc3c2)cc1OC	-0.864% (inactive)
COC(=O)c1sccc1NC(=O)COc1ccc(Cl)cc1	-35.3% (inactive)
Cc1ccccc1/[N+]([O-])=C/c1ccncc1	5.11% (inactive)
Cc1cccc(-[n+]2c(-c3cccc(Br)c3)[nH]c3nc4ccccc4nc32)c1	73.9% (active)
Oc1ccc2ccccc2c1N=Nc1nccs1	87.4% (active)
Cc1ccc(C(C)C)c(OCc2nnc(SCC(=O)Nc3nccs3)n2C)c1	-2.72% (inactive)
CCOc1ccc2nc(NC(=O)c3cc([N+](=O)[O-])ccc3N3CCOCC3)sc2c1	1.05% (inactive)
COc1ccccc1Cn1c(=S)[nH]c2cc(C(=O)N3CCN(C)CC3)ccc2c1=O	30.1% (inactive)
C=CCOc1ccc(/C=C2\SC(=S)N(CCC(=O)O)C2=O)cc1	80% (active)
CCOc1ccc(NC(=O)c2ccc(NC(=O)COC(=O)c3ccc(NC(=O)CC#N)cc3)cc2)cc1	-88.1% (inactive)
CC(C)S(=O)(=O)c1csc(NC(=O)Nc2ccc(Cl)cc2)c1Cl	-49.4% (inactive)
O=c1oc2ccccc2cc1-c1cn(-c2ccccc2)c(=S)[nH]1	119% (active)
CCOc1ccc(CC(=O)NCCS(=O)(=O)N2CCN(c3ccccc3)CC2)cc1	13.9% (inactive)
C=CCNC(=O)/C=C/c1ccc(C(C)C)cc1	-129% (inactive)

SMILES	inhibition
CCN(CC)c1ccc(/C=N/NC(=O)c2cnccn2)c(O)c1	72.3% (active)
Cc1ccc(C(=O)NCCNC(=O)c2cnccn2)cc1	-3.06% (inactive)
COc1ccc(-c2nc(-c3ccccc3)no2)c(OC)c1	68.9% (active)
O=c1[nH]c(NCCO)nnc1Cc1ccc(Cl)cc1	6.74% (inactive)
COc1ccc(C(C)=O)cc1COc1ccc(Cl)c(C)c1	50.7% (inactive)
C/C(=N\NC(=O)Cc1ccc(Cl)cc1)c1ccccn1	85.6% (active)
CC1(c2ccc(Cl)cc2)NC(=O)N(CC(=O)c2ccc3c(c2)OCO3)C1=O (stereo not given)	-7.93% (inactive)
Cc1ccc(/C=C2\CCn3c2nc2cc(C(=O)O)ccc2c3=O)c(C)c1	-20% (inactive)
Cc1ccc(Nc2nc(Cl)c(C=O)s2)cc1	-26.4% (inactive)
CCOC(=O)c1nnn2c3ccccc3c(=O)n(C)c12	-5.14% (inactive)
CCOC(=O)c1c(NC(=O)c2ccc(S(=O)(=O)N(C)CC3CCCO3)cc2)sc2c1CC(C)(C)NC2(C)C (stereo not given)	0.581% (inactive)
O=C(COC(=O)c1ccc(NS(=O)(=O)c2cccs2)cc1O)Nc1ccc(F)cc1	7.94% (inactive)
Oc1c(CN2CCN(c3ccc(F)cc3)CC2)cc(Cl)c2cccnc12	69.6% (active)
CCOC(=O)c1cnc(-n2nc(C)cc2C)nc1Nc1cccc(C(C)=O)c1	17.6% (inactive)
CCCCCN(C(=O)NC(=O)Nc1cccc(C)c1C)S(C)(=O)=O	-23.1% (inactive)
Cc1csc(NC(=O)c2ccc(C)s2)n1	-174% (inactive)
OCCN1CCN(C(=S)c2ccc(-c3ccccc3)cc2)CC1	88% (active)
Cc1ccc(-c2cc(=O)c3ccc(F)cc3[nH]2)cc1	-68.9% (inactive)
C=CCNC(=S)NNc1ncnc2sc3c(c12)CC(C)(C)OC3	5.75% (inactive)
O=C(COC(=O)Cn1[nH]c(=O)c2ccccc2c1=O)Nc1c(Cl)cccc1C(F)(F)F	4.65% (inactive)
CCCOc1cccc(C(=O)Nc2nnn(CCC)n2)c1	-87.6% (inactive)
Nc1cc(N2CCCCCC2)c2nonc2c1[N+](=O)[O-]	11% (inactive)
COc1ccc2nc(N3CCCC(O)C3)c(C#N)cc2c1 (stereo not given)	-114% (inactive)
CCOc1ccccc1NC(=O)Cn1nnc(C(=O)NCc2cccs2)c1N	84.9% (active)

SMILES	inhibition
COc1ccccc1C(=O)NNC(=O)CCN1C(=O)/C(=C\c2ccccc2)SC1=S	8.03% (inactive)
C/C(=N\NC(=O)Cc1ccc(Br)cc1)c1cccnc1	30.5% (inactive)
COC(=O)Cc1[nH]n(-c2nc3ccccc3s2)c(=O)c1C(C)=Nc1ccc(OC)cc1	68.9% (active)
Cc1onc(-c2ccccc2Cl)c1C(=O)NCCn1ccc2ccccc21	29.7% (inactive)
Cc1cc(C)n(-c2ccc(C(=O)O)cc2[N+](=O)[O-])n1	-5.9% (inactive)
COc1ccc(S(=O)(=O)Nc2ccc3c(c2)OCO3)cc1Cl	-17.5% (inactive)
CCCc1nc(N2CCN(C)CC2)c2sc(=S)n(-c3ccccc3)c2n1	2.12% (inactive)
O=C(CN1CCN(c2ncccn2)CC1)Nc1ccccc1C(F)(F)F	-6.88% (inactive)
COc1cc2c(cc1OC)C(c1ccncc1)CC(=O)N2 (stereo not given)	21.6% (inactive)
COc1ccc(-n2c(C)nn(CC3CC3)c2=O)cc1	5.05% (inactive)
Cc1cccn2c(=O)c3cc(C(=O)NCC4CCCO4)c(=N)n(Cc4ccc(F)cc4)c3nc12 (stereo not given)	9.52% (inactive)
CCOc1ccc2c(c1)c(=O)c(S(=O)(=O)c1ccc(C)cc1)cn2CC	13% (inactive)
COC(=O)C1=C(C)N(c2ccc(C)cc2)/C(=C/c2ccc(O)cc2)C1=O	-12.4% (inactive)
COc1cccc(-c2cc(C(=O)N3CCN(c4ccccc4OC)CC3)no2)c1	-4.47% (inactive)
O=C(NCCOc1cccnc1)c1ccc(OC2CCN(Cc3ccccn3)CC2)cc1	95.3% (active)
CCNS(=O)(=O)c1ccc(NC(=O)c2cncc(Br)c2)cc1	8.56% (inactive)
CCc1noc(C)c1C(=O)N1CCCC(N2CCN(c3ccc(F)cc3)CC2)C1 (stereo not given)	14.8% (inactive)
C/C(=N\Nc1nc2ccccc2[nH]1)c1cccs1	-116% (inactive)
C=CCc1cccc2cc(C(=O)Nc3ccc(NC(C)=O)cc3)c(=O)oc12	-30.5% (inactive)
COc1ccc(C)cc1N(CC(=O)N1CCCC1)S(=O)(=O)c1ccccc1	-6.96% (inactive)
CC(=O)c1ccc(S(=O)(=O)N2CCC3(CC2)OCCO3)cc1	-7.06% (inactive)
CCOC(=O)C1=C(c2ccc(OC)cc2)C(=O)c2ccccc2C1=O	-17.2% (inactive)
Cc1ccc(NC(=O)OCc2cncs2)cc1	-112% (inactive)
COc1ccc(-c2nn(C)c(=O)c3ccccc23)cc1CNC(=O)C1CCCCC1	-1.05% (inactive)

SMILES	inhibition
Cc1ccc(CN2CCNC(=O)C2CC(=O)NCc2csc(C(C)C)n2)cc1 (stereo not given)	9.72% (inactive)
Cc1ccc(CSCCNC(=O)CN(c2ccc(F)cc2)S(C)(=O)=O)cc1	14.7% (inactive)
CCN(CC)CCOc1ccc2c(c1)C(=NNC(=O)c1ccccn1)c1cc(OCCN(CC)CC)ccc1-2	109% (active)
CCCCN(C(=O)c1ccc(C)o1)c1c(N)n(CCCC)c(=O)[nH]c1=O	11.8% (inactive)
COc1ccc(CC(=O)N/N=C(\C)c2ccccn2)cc1	77.7% (active)
COc1ccc2c(c1)cc1n2CCN=C1NN	-27.8% (inactive)
C/C(=N\NC(=O)CC(C)C)c1c(C(F)(F)F)[nH]n(-c2nc3ccccc3s2)c1=O	-51.5% (inactive)
Cc1cc(Nc2ccc(Cl)cc2)nc(N2CCOCC2)n1	-19% (inactive)
CCn1c(=O)c(C(=O)NCc2ccc3c(c2)OCO3)c(O)c2ccccc21	11.8% (inactive)
CCCc1cc(=O)[nH]c(SCC(=O)c2c(N)n(CC(C)C)c(=O)n(C)c2=O)n1	88.3% (active)
C[C@H](NC(=O)c1nc[nH]c1C(=O)NCC(=O)OC(C)(C)C)c1ccccc1	24.4% (inactive)
Cc1cc(Nc2cc(N3CCN(C)CC3)nc(Sc3ccc(NC(=O)C4CC4)cc3)n2)n[nH]1	-50.9% (inactive)
CCOc1cc(N2CCOCC2)c(OCC)cc1NC(=O)COc1cccc(Cl)c1	9.4% (inactive)
Cc1c(Cl)c([N+](=O)[O-])nn1CCCC(=O)Nc1cc(Cl)ccc1Cl	12.6% (inactive)
NC(=O)C1CCN(Cc2nc3c(Br)cc(Br)cc3c(=O)[nH]2)CC1	31.8% (inactive)
Cc1nnc(N/N=C/C2CC=CCC2)[nH]c1=O (stereo not given)	-14.7% (inactive)
CN(CC(=O)NCc1cccnc1)S(=O)(=O)c1cc(Cl)ccc1Cl	5.11% (inactive)
O=C(NC1CCCC1)C(c1ccc(N2CCOCC2)cc1)N(C(=O)c1ccco1)c1ccccc1F (stereo not given)	-5.34% (inactive)
CN1c2ccc(C=O)c3c(C=O)ccc(c23)N(C)C1(C)C	67% (active)
COc1ccc2c(c1)CCc1cn3ncc(C#N)c3nc1-2	68.1% (active)
Cc1c(Cl)c([N+](=O)[O-])nn1Cc1ccc(C(=O)N/N=C\c2cc(Cl)ccc2O)o1	81.2% (active)
Cc1ccc(-n2c(O)c(C=Nc3ccc(S(=O)(=O)Nc4ncccn4)cc3)c3ccccc3c2=O)cc1C	13.1% (inactive)
Cc1nn(CC(=O)Nc2nc3ccccc3s2)c(C)c1[N+](=O)[O-]	5.8% (inactive)
